# High-throughput results from PubChem.
# STK33 kin inh: human STK33 kinase inhibition; inhibition, % at 12.5 µM; 27,000 compounds, 0.44% hits; ADP-Glo luminescence, MBP substrate; Q9BYT3; in the data active = inhibition above about 20%
# Target sequence (Q9BYT3 whole entry, looked up): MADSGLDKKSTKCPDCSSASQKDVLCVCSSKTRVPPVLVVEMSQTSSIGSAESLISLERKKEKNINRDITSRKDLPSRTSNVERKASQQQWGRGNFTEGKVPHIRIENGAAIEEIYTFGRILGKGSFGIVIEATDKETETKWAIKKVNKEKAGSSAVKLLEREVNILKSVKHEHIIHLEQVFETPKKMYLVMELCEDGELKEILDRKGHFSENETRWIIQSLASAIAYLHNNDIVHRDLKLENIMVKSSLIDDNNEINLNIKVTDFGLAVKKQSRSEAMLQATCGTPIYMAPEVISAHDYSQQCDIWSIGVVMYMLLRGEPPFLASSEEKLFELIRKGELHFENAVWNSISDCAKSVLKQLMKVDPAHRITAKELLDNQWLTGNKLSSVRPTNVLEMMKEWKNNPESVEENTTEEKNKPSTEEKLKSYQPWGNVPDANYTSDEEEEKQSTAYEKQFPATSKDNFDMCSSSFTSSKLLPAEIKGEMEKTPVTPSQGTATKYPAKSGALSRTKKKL
# PD-1 reverse act: activators reversing PD-1 mediated T-cell inhibition; activation, % (no concentration beside the values); AID 2316; 29,000 tested, under 10 active; primary human CD4 T cells, PD-L1 beads, CellTiter-Glo 96 h; call rule not given here;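 note: 0% = median vehicle wells and 100% = positive control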
# NOMO-1 viab: STK33 inhibitor candidate reducing NOMO-1 cell viability | NOMO-1 AML viability, CellTiter-Glo luminescence, 72 h | inhibition, % (test concentration not listed) | 37,000 compounds, 7.5% hits | AID 2330; in the data active = inhibition above about 80%
# The depositor's hits bear a star; ? = inconclusive; . = no result shown. This is one part of a sample in which hits are shown more often than they occur.
SMILES,STK33 kin inh,PD-1 reverse act,NOMO-1 viab
COc1ccc(CC2(CCc3ccncc3)C(=O)NC(=O)N(c3cccc(C)c3)C2=O)c(OC)c1 (centres undefined),-0.3,.,16.6
C[C@H]1CN([C@@H](C)CO)C(=O)CCCn2nncc2CO[C@@H]1CN(C)C(=O)Oc1ccc2ccccc2c1,-3.7,.,.
C=C1C([C@]2(C)C(CC(=O)OC)[C@@](C)(COC(C)=O)OC(=O)C[C@@H]2OC(C)=O)[C@@H](OC=O)[C@H](OC(=O)C(OC(C)=O)C(C)CC)[C@@]2(C)[C@H](c3ccoc3)CC(=O)C12O (some centres undefined),-2.2,.,-2.7
CO[C@H]1[C@H](O)[C@H](O[C@H]2CC[C@]3(C)C4CC[C@]5(C)C(C6=CC(=O)OC6)CC[C@]5(O)C4CC[C@@H]3C2)O[C@@H](C)[C@@H]1O (some centres undefined),-3.4,.,110.4*
CN(CC(=O)Nc1ccc(Cl)cc1C(=O)c1ccccc1)S(=O)(=O)c1ccc(Cl)cc1,-0.3,-0.6,18.0
C[C@]12CCC(=O)C=C1C=CC1C2CC[C@@]2(C)C1CC[C@@]2(O)CCC(=O)O (some centres undefined),-3.7,.,16.9
C[C@@H]1O[C@@H](O[C@@H]2C=C3CC[C@@H]4C(CC[C@]5(C)[C@@H](c6ccc(=O)oc6)CC[C@]45O)[C@@]3(C)CC2)[C@H](O)[C@H](O)[C@H]1O (some centres undefined),-3.4,-16.0,107.7*
Cc1cccc(N2C(=O)NC(=O)C(CCc3ccncc3)(CCc3ccncc3)C2=O)c1,-0.8,1.5,3.4
CC(C)c1cc2c(cc1O)[C@@]1(C)CCCC(C)(C)[C@@H]1CC2,-3.3,-2.7,?
CN1Cc2c(ccc3c2OCO3)C2C(O)Cc3cc4c(cc3C21)OCO4 (centres undefined),-0.2,.,104.5*
CC(C)N(C(=O)SCC(Cl)=C(Cl)Cl)C(C)C,-3.3,.,10.4
C=C(C)[C@@]12O[C@@H]1[C@@]1(C)C(=C[C@H]2O)CC[C@@H](O)[C@@H]1C,-0.7,0.5,18.9
COc1cc2c(cc1OC)[C@@]13CCN4CC5=CCOC6CC(=O)N2C1[C@H]6[C@H]5C[C@H]43 (some centres undefined),-7.0,.,5.8
CC(C)(C)c1nc2ccccc2c(=O)n1-c1ccc(F)cc1F,.,-1.1,9.5
Cc1ccc(N2C(=O)NC(=O)C(CCc3ccccn3)(Cc3cccs3)C2=O)cc1 (centres undefined),-0.9,.,15.7
CC1(C)C(C(=O)Nc2nccs2)C1(C)C,0.7,-1.7,11.4
CCOC(=O)c1c(C)n(Cc2ccccc2)c2ccc(OCC(O)CNC(C)(C)C)cc12 (centres undefined),.,-6.7,116.8*
Cc1cc(OC(=O)c2cccs2)c2c3c(c(=O)oc2c1)CCC3,.,-0.1,8.7
CN1CC(C(=O)N[C@]2(C)O[C@@]3(O)[C@@H]4CCCN4C(=O)[C@H](Cc4ccccc4)N3C2=O)C=C2c3cccc4[nH]cc(c34)C[C@H]21 (some centres undefined),9.5,0.4,14.4
CCn1cnc2c(Nc3cccc(Cl)c3)nc(N[C@@H]3CCCC[C@@H]3N)nc21,62.5*,2.7,99.7*
C=C(CO)C(=O)O[C@H]1C/C(C)=C\CC/C(CO)=C\[C@H]2OC(=O)C(=C)[C@H]12,-3.6,-17.5,122.5*
CC1=CC2OC3[C@H](O)C[C@@](C)([C@]34CO4)[C@@]2(CO)[C@H](O)C1=O (some centres undefined),-4.2,-7.9,123.5*
C/C=C(/C)C(=O)O[C@H]1C(C)=C2[C@H]([C@@H]1OC(=O)CCCCC)[C@@](C)(OC(C)=O)C[C@H](OC(=O)CCC)[C@@]1(O)[C@H]2OC(=O)[C@@]1(C)O,2.2,-42.3,99.4*
N#CC(C#N)=Cc1ccc(O)cc1,7.2,-1.7,86.7*
C[C@@H]1CC([C@H](O)CC2CC(=O)NC(=O)C2)C(=O)[C@@H](C)C1 (some centres undefined),-0.2,-7.6,140.7*
OC[C@H]1O[C@@H](Oc2ccc(/C=C/c3cc(O)cc(O)c3)cc2O)[C@H](O)[C@@H](O)[C@@H]1O,-1.0,.,.
C[C@@H]1O[C@@H](O[C@@H]2C=C3CCC4C(CC[C@]5(C)[C@@H](c6ccc(=O)oc6)CC[C@]45O)[C@@]3(C)CC2)[C@H](O)[C@H](O)[C@H]1O (some centres undefined),-1.4,.,119.7*
CC1(C)C(C(=O)Nc2ccc(S(=O)(=O)c3ccc(NC(=O)C4C(C)(C)C4(C)C)cc3)cc2)C1(C)C,.,2.1,-2.2
COC1CC(OC2CCC3(C)C(CCC4C3CCC3(C)C(C5=CC(=O)OC5)C(OC(C)=O)CC43O)C2)OC(C)C1OC1OC(COC2OC(CO)C(O)C(O)C2O)C(O)C(O)C1O (centres undefined),-0.4,-7.4,109.6*
CCC(=O)O[C@H]1CCC2C3CCC4=CC(=O)CC[C@]4(C)C3CC[C@@]21C (some centres undefined),1.7,.,4.5
